# Source: PubChem BioAssay AID1224921 (Broad Institute, 2016)
# Among all 1,400 compounds or so, about 350 (25%) were called active. About 2% were inconclusive and are not listed. No rule for the calls is given here. Only a sample is shown. Entries with a potency or affinity are not part of this list.
# Assay: C. difficile growth inhibition, confirmation, 4-point retest (AID 1224921);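 also: plate controls were DMSO wells for no effect and levofloxacin 16 µg/mL wells for full effect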
# Details: Clostridioides difficile clinical isolate growth, OD600, 24 h, active compounds read low; at 30 µM unless noted
row,Compound,max activity
1,COc1ccccc1C#Cc1ccc([C@H]2[C@@H](CO)N(C(=O)C3CC3)[C@H]2C#N)cc1,12.6% (inactive)
2,N#C[C@H]1[C@@H](c2ccc(C#Cc3ccccc3F)cc2)[C@@H](CO)N1C(=O)C1CCC1,-4.04% (inactive)
3,N#C[C@@H]1[C@@H](c2ccc(C#Cc3cccc(F)c3)cc2)[C@H](CO)N1C(=O)C1CCC1,24.5% [at 0.5 µM] (inactive)
4,COc1ccccc1C#Cc1ccc([C@@H]2[C@@H](C#N)N(C(=O)C3CCCCC3)[C@H]2CO)cc1,30.9% (inactive)
5,COc1ccccc1C#Cc1ccc([C@H]2[C@@H](C#N)N(C(=O)C3CCC3)[C@H]2CO)cc1,29.5% [at 8 µM] (inactive)
6,COc1cccc(C#Cc2ccc([C@@H]3[C@@H](C#N)N(C(=O)C4CCCCC4)[C@H]3CO)cc2)c1,32.5% (inactive)
7,COc1ccccc1C#Cc1ccc([C@@H]2[C@@H](CO)N(C(=O)C3CCCCC3)[C@H]2C#N)cc1,12.6% [at 1.95 µM] (inactive)
8,COc1cccc(C#Cc2ccc([C@H]3[C@@H](CO)N(C(=O)C4CCC4)[C@H]3C#N)cc2)c1,29% [at 8 µM] (inactive)
9,C[C@H](C(=O)N(C)C[C@@H]1OCc2ccccc2-c2ccccc2C(=O)N([C@H](C)CO)C[C@H]1C)c1ccccc1,-11.2% [at 1.95 µM] (inactive)
10,CCCC(=O)Nc1ccc2c(c1)C(=O)N(C)C[C@@H](OC)[C@H](C)CN(Cc1ccccc1)[C@@H](C)CO2,26.7% (inactive)
11,O=C(C[C@H]1CC[C@H](NC(=O)C2CCOCC2)[C@@H](CO)O1)Nc1nccs1,-4.31% [at 1.95 µM] (inactive)
12,C[C@H]1CN([C@@H](C)CO)S(=O)(=O)c2ccc(C#Cc3ccc(F)cc3)cc2O[C@@H]1CN(C)S(C)(=O)=O,-17.5% [at 1.95 µM] (inactive)
13,CCCC#Cc1ccc2c(c1)O[C@H](CN(C)Cc1ccncc1)[C@H](C)CN([C@@H](C)CO)S2(=O)=O,-13.4% [at 8 µM] (inactive)
14,CCCC(=O)Nc1ccc2c(c1)OC[C@@H](C)N(C(=O)c1ccccc1F)C[C@@H](C)[C@H](OC)CN(C)C2=O,-11% [at 1.95 µM] (inactive)
15,CO[C@@H]1CN(C)C(=O)c2cc(NC(=O)c3cccc(F)c3)ccc2OC[C@@H](C)N(C(C)=O)C[C@@H]1C,7.72% (inactive)
16,C[C@@H]1CN([C@H](C)CO)C(=O)c2ccccc2-c2ccccc2CO[C@H]1CN(C)S(=O)(=O)c1ccc(Cl)cc1,34.1% (inactive)
17,CCCN1C[C@H](C)[C@H](OC)CN(C)C(=O)c2cc(NC(=O)Nc3cccc(OC)c3)ccc2OC[C@@H]1C,17.5% [at 35 µM] (inactive)
18,C[C@@H]1CN([C@@H](C)CO)C(=O)c2cccc(NS(C)(=O)=O)c2O[C@@H]1CN(C)Cc1ccccc1,-11.2% [at 8 µM] (inactive)
19,C[C@@H]1CN([C@@H](C)CO)C(=O)c2cccc(NS(C)(=O)=O)c2O[C@H]1CN(C)Cc1ccccc1,16.6% (inactive)
20,C[C@@H]1CN([C@@H](C)CO)C(=O)c2cc(NC(=O)Nc3ccc(C(F)(F)F)cc3)ccc2O[C@@H]1CN(C)Cc1ccc(Oc2ccccc2)cc1,30.2% (inactive)
21,C[C@H](CO)N1C[C@H](C)[C@H](CN(C)Cc2ccccc2)Oc2c(NS(C)(=O)=O)cccc2C1=O,24.8% (inactive)

row,Compound,max activity
1,C[C@H]1CN([C@@H](C)CO)C(=O)c2cccc(NS(=O)(=O)c3ccccc3)c2O[C@H]1CN(C)Cc1ccc(Cl)c(Cl)c1,33.4% (inactive)
2,O=C(C[C@H]1C=C[C@H](NC(=O)c2ccncc2)[C@@H](CO)O1)Nc1ccc(-c2ccccc2)cc1,-5.7% [at 0.5 µM] (inactive)
3,COc1ccc(COC[C@@]23Oc4ccccc4[C@@H](NC(=S)N2C)[C@H]3CO[Si](C)(C)C(C)(C)C)cc1,23.7% (inactive)
4,O=C(C[C@H]1C[C@H]2c3cc(NC(=O)Nc4ccccc4)ccc3O[C@H]2[C@@H](CO)O1)NC1CCCC1,-20.3% [at 1.95 µM] (inactive)
5,C[C@H]1CN([C@@H](C)CO)S(=O)(=O)c2ccc(C3=CCCCC3)cc2O[C@@H]1CN(C)Cc1cccnc1,31.2% (inactive)
6,COc1cccc(NC(=O)N(C)C[C@H]2Oc3cc(C#CC4(O)CCCC4)ccc3S(=O)(=O)N([C@@H](C)CO)C[C@H]2C)c1,-5.35% [at 0.5 µM] (inactive)
7,CO[C@H]1CN(C)C(=O)c2ccc(NC(=O)c3ccccc3F)cc2OC[C@@H](C)N(CC2CC2)C[C@@H]1C,-8.61% [at 0.5 µM] (inactive)
8,COc1ccc(CN(C)C[C@@H]2OCCCC[C@@H](C)Oc3ccc(NC(=O)Nc4cccc5ccccc45)cc3C(=O)N([C@@H](C)CO)C[C@H]2C)cc1,29.5% [at 8 µM] (inactive)
9,COc1ccc(CN(C)C[C@@H]2OCCCC[C@H](C)Oc3ccc(NC(=O)Nc4cccc5ccccc45)cc3C(=O)N([C@@H](C)CO)C[C@H]2C)cc1,25.5% (inactive)
10,COc1ccc(CN(C)C[C@@H]2OCCCC[C@@H](C)Oc3ccc(NC(=O)Nc4cccc5ccccc45)cc3C(=O)N([C@H](C)CO)C[C@H]2C)cc1,17.7% [at 1.95 µM] (inactive)
11,C[C@@H]1CN([C@@H](C)CO)C(=O)c2cc(NC(=O)Nc3cccc4ccccc34)ccc2O[C@@H](C)CCCCO[C@H]1CN(C)Cc1ccccc1,42% (inactive)
12,CC(C)(C)[S@@](=O)N1Cc2cc(C(=O)NCc3ccc4c(c3)OCO4)nc(-c3cccc(-c4cccnc4)c3)c2[C@H]1CCO,31.3% [at 35 µM] (inactive)
13,O=C(C[C@@H]1C=C[C@H](NC(=O)c2cccnc2)[C@H](CO)O1)NCc1ccc(Cl)c(Cl)c1,-13.7% [at 1.95 µM] (inactive)
14,Cc1ccc(-c2ccc3c(c2)O[C@@H](CN(C)Cc2cccnc2)[C@H](C)CN([C@@H](C)CO)S3(=O)=O)cc1,41.8% (inactive)
15,C[C@H](NC(=O)C[C@@H]1CC[C@@H]2[C@H](COC[C@H](O)CN2C(=O)Nc2cc(Cl)cc(Cl)c2)O1)c1ccccc1,24.8% [at 8 µM] (inactive)
16,C[C@H](NC(=O)C[C@@H]1CC[C@@H]2[C@H](COC[C@@H](O)CN2C(=O)Nc2cc(Cl)cc(Cl)c2)O1)c1ccccc1,14% [at 1.95 µM] (inactive)
17,C[C@@H]1CN([C@@H](C)CO)S(=O)(=O)c2ccc(C#CCN(C)C)cc2O[C@H]1CN(C)C(=O)c1ccccc1F,7.9% (inactive)
18,N#C[C@@H]1[C@@H](c2ccc(/C=C/c3ccccc3)cc2)[C@@H](CO)N1C(=O)C1CCC1,38.2% [at 35 µM] (inactive)
19,COc1ccc(C(=O)Nc2ccc3c(c2)OC[C@H](C)N(C(C)=O)C[C@@H](C)[C@H](OC)CN(C)C3=O)cc1,-10.5% (inactive)
20,C[C@H](CO)N1C[C@H](C)[C@@H](CN(C)S(C)(=O)=O)OCCCC[C@H](C)Oc2ccc(NC(=O)Nc3cccc4ccccc34)cc2C1=O,7.82% (inactive)
21,COc1ccc(-c2ccc([C@H]3[C@@H](C#N)N(C(=O)C4CCCC4)[C@@H]3CO)cc2)cc1,25.1% [at 35 µM] (inactive)

row,Compound,max activity
1,CCCC(=O)Nc1ccc2c(c1)C(=O)N(C)C[C@@H](OC)[C@H](C)CN(CC1CCOCC1)[C@@H](C)CO2,-8.25% (inactive)
2,C[C@@H]1CN([C@H](C)CO)S(=O)(=O)c2ccc(C#CC3CC3)cc2O[C@H]1CN(C)Cc1ccncc1,29.7% [at 8 µM] (inactive)
3,O=C(C[C@@H]1CC[C@H](NC(=O)CCN2CCCCC2)[C@@H](CO)O1)Nc1nccs1,-9.66% [at 1.95 µM] (inactive)
4,C[C@@H]1CCCCO[C@H](CN(C)Cc2ccc(C(F)(F)F)cc2)[C@H](C)CN([C@@H](C)CO)C(=O)c2cc(NS(C)(=O)=O)ccc2O1,30.2% (inactive)
5,O=C(C[C@H]1C=C[C@H](NC(=O)c2ccccn2)[C@@H](CO)O1)NCc1cc(F)cc(F)c1,-9.02% [at 8 µM] (inactive)
6,O=C(C[C@H]1C[C@H]2c3cc(NC(=O)Nc4ccc(C(F)(F)F)cc4)ccc3O[C@H]2[C@@H](CO)O1)NCc1ccc2c(c1)OCO2,-6.78% [at 1.95 µM] (inactive)
7,CO[C@@H]1CN(C)C(=O)c2cc(NS(=O)(=O)c3cn(C)cn3)ccc2OC[C@@H](C)N(Cc2cccc(C(F)(F)F)c2)C[C@H]1C,28.5% (inactive)
8,Cc1noc(C)c1NC(=O)N[C@@H]1CC[C@H](CC(=O)Nc2ccc(-c3ccccc3)cc2)O[C@H]1CO,26.4% (inactive)
9,O=C(Nc1ccc(F)cc1)Nc1ccc2c(c1)[C@H]1C[C@@H](CC(=O)N3CCCCC3)O[C@H](CO)[C@H]1O2,-19.5% [at 2.1 µM] (inactive)
10,CCCN1C[C@@H](C)[C@@H](OC)CN(C)C(=O)c2cc(NC(=O)c3cccc(OC)c3)ccc2OC[C@H]1C,-8.56% [at 0.5 µM] (inactive)
11,CC(C)CC#Cc1ccc2c(c1)O[C@H](CN(C)CC1CC1)[C@H](C)CN([C@H](C)CO)S2(=O)=O,6.75% (inactive)
12,COCC(=O)Nc1ccc2c(c1)OC[C@H](C)N(Cc1cncnc1)C[C@@H](C)[C@H](OC)CN(C)C2=O,-11.5% (inactive)
13,COc1ccc(CNC(=O)N(C)C[C@H]2OCc3ccccc3-c3c(n(C)c4ccccc34)C(=O)N([C@@H](C)CO)C[C@@H]2C)cc1,30.4% (inactive)
14,C[C@@H]1CN([C@H](C)CO)C(=O)c2cc(NC(=O)Cc3ccccc3)ccc2O[C@@H]1CN(C)C(=O)Nc1ccccc1,-4.25% (inactive)
15,C[C@H](CO)N1C[C@H](C)[C@H](CN(C)C(=O)Nc2ccccc2)Oc2ccc(NC(=O)Cc3ccccc3)cc2C1=O,-7.38% (inactive)
16,C[C@@H]1CN([C@@H](C)CO)C(=O)c2cc(NC(=O)Cc3ccccc3)ccc2O[C@@H]1CN(C)C(=O)Nc1ccccc1,-11.4% [at 0.5 µM] (inactive)
17,C[C@H]1CN([C@@H](C)CO)C(=O)CCCn2nncc2CO[C@H]1CN(C)S(=O)(=O)c1ccc(Oc2ccccc2)cc1,10.4% (inactive)
18,C[C@H]1CN([C@@H](C)CO)C(=O)c2cc(NC(=O)Cc3ccccc3)ccc2O[C@H]1CN(C)C(=O)Nc1ccccc1,-15.5% (inactive)
19,C[C@H](CO)N1C[C@H](C)[C@H](CN(C)C(=O)Nc2ccc(C(F)(F)F)cc2)Oc2ncc(C3=CCCC3)cc2C1=O,32.4% (inactive)
